Drawing on PubChem BioAssay AID652067 (The Scripps Research Institute Molecular Screening Center, 2013), this text covers activation for 57 compounds.

The structures appear in SMILES notation. Screen size: about 370,000 compounds; about 5,400 (1.5%) were called active. Many of the other results were omitted from the sample, so actives are more common in it than they were. Unmarked numbers belong to inactive results.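 The calls were made as follows: active = activation above the mean of all tested compounds plus 3 SD (cut at about 5.5% in these data); inactive = the rest.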

This assay deals with DAF-12 nuclear receptor (Haemonchus contortus). In words: H. contortus DAF-12 nuclear receptor activators, primary screen, cell-based, luminescence, HEK293, lit1-tk-luc reporter (AID 652067).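 Also: 100% = response to 3 µM Δ7-dafachronic acid high control.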 The note with it: HEK293 hcDAF-12 lit1-tk-luc reporter, at 6.8 µM, stronger effect = higher value, 0% DMSO, 100% Δ7-dafachronic acid.
For the compound `Cc1cnc(NC(=O)Cn2cnc3c2c(=O)n(C)c(=O)n3C)s1`, the activation was -1.32%.

With `O=C(Nc1ccccc1F)c1ccccc1-c1ccccc1`, the activation is -2.35%.

As to `C[C@H](C(=O)N(C)c1ccccc1)[C@@H](O)c1ccc(Cl)cc1`, the activation was -1.63%.

Regarding `Cc1ccnc(NC(=O)Cn2ccc([N+](=O)[O-])n2)c1`, the activation is 0.29%.

Take `O=C(CCCOc1ccccc1)Nc1cccc(C(=O)O)c1`: the activation is -0.3%.

For the compound `Cc1nc2c(OCc3ccc(Cl)cc3Cl)cccn2c1N(C)CC1CC1`, the activation is -1.39%.

Turning to `COc1cccc(CN2C(=O)CCC2(C)C(=O)NC2CCCCCC2)c1` (configuration not stated), the activation was -2.09%.

Regarding `COC(CNC(=O)[C@H](Cc1ccccc1)NC1(C(=O)NC2CCCCC2)CCCCC1)OC`, the activation was 0.68%.

Regarding `OC(c1ccccc1)(c1ccccc1)C1CCN(CCCOc2ccc(-c3ccsc3)cc2)CC1`, the activation was 0.49%.

Take `Cc1ccnc(-n2sc3ccccc3c2=O)n1`: the activation was 4.36%.

Regarding `Cc1cc(N=Nc2ccc3ccccc3c2)ccc1O`, the activation is 9.93% (active).

With `O=C(Nc1ccccc1C(F)(F)F)c1cc(-c2ccc(O)cc2)on1`, the activation was -0.51%.

Regarding `Cc1cccc(NC(=O)/C=C/c2ccc3c(c2)OCO3)n1`, the activation is 5.86% (active).

Take `COc1cc2ccccc2cc1C(=O)N(CCN(C)C)c1nc2c(F)cccc2s1`: the activation was 6.37% (active).

Consider `COc1ccc(S(=O)(=O)NCCc2cc3ccc(C)c(C)c3[nH]c2=O)cc1`, for which the activation is -0.62%.

As for `Cc1ccc(Cn2cc(COC(=O)N(C)Cc3ccccc3)nn2)cc1`, the activation was -1.15%.

Take `CC(CCc1ccccc1)NC(=O)c1cnc(Cl)c(Cl)c1` (configuration not stated): the activation was 6.18% (active).

Turning to `COc1ccc(C(=O)CSc2nnc(-c3cnccn3)n2-c2ccc(C)cc2)cc1`, the activation was -3.92%.

Regarding `Nc1nc2c(ncn2[C@@H]2O[C@H](C(=O)N[C@H](Cc3ccccc3)C(=O)NCC3CCCCC3)[C@@H](O)[C@H]2O)c(=O)[nH]1`, the activation is 1.38%.

With `COC(=O)c1cc2c(c3c4cc(F)ccc4n(S(=O)(=O)c4ccccc4)c13)C(=O)N(Cc1ccccc1OC)C2`, the activation was 0.96%.

With `COc1ccc2c(CC(=O)OCC(=O)Nc3ccccc3[N+](=O)[O-])coc2c1`, the activation was 0.19%.

With `CC12CCC(C(=O)N3CCN(c4ncccn4)CC3)(c3nc4ccccc4nc31)C2(C)C` (configuration not stated), the activation was -0.6%.

For `Cc1ccc(OCc2nnc(SC3CCc4ccccc4C3=O)n2C)cc1` (configuration not stated), the activation is 1.15%.

Regarding `O=C(NCCc1ccccc1)Oc1ccc(Cl)cc1`, the activation was 2.6%.

`CCn1c(SCC(=O)NCC2CCCO2)nc2ccccc21` (configuration not stated): the activation is 1.17%.

For `CC(=O)Nc1cccc(C(=O)OCC(=O)c2ccc3c(c2)OCO3)c1`, the activation was 8.29% (active).

For the compound `O=c1[nH]n2c(=O)c3c([nH]c2c1N=Nc1ccccc1)CCC3`, the activation is 0.16%.

Turning to `Cc1ccc(NC(=O)CC2C(=O)N(Cc3ccccc3)C(=S)N2NC(=O)c2cccc(F)c2)c(C)c1` (configuration not stated), the activation was 0.38%.

For the compound `C=CS(=O)(=O)N(Cc1nnn(Cc2ccccc2)c1Br)[C@H](C(=O)OC)C(C)C`, the activation was -3.12%.

On to `Cc1nc2ccccc2nc(C)c1=NOCc1ccc(Cl)cc1Cl`, for which the activation is 6.04% (active).

For the compound `CC(C)(C)c1ccc(CSc2nnc(-c3cccs3)o2)cc1`, the activation is 1.61%.

For `Cn1c(=N)n(CC(O)c2ccccc2)c2ccccc21` (configuration not stated), the activation is 6.33% (active).

For `COC(=O)C1=C(C)N(Cc2ccc(C(F)(F)F)cc2)C(=NCc2ccc(C(F)(F)F)cc2)NC1c1cccc(Cl)c1` (configuration not stated), the activation is -0.62%.

With `Cc1oc(CC(C)C)c(CN2CCCC2)c1C(=O)O`, the activation is -1.65%.

In the case of `CCSc1ccccc1C(=O)NCc1ccc(OC)cc1`, the activation was -0.9%.

Turning to `COc1cc(SC)ccc1C(=O)Nc1cc(C)ccn1`, the activation was 9.16% (active).

Consider `O=C(NCc1ccccc1)[C@H]1CCCN1C(=O)[C@H]1CCCN1C(=O)N1CCOCC1`, for which the activation is 0.81%.

As for `CCc1c(C)nc2c(OC)cccc2c1Cl`, the activation was -0.4%.

For the compound `CCOc1ccc(/C(O)=C2\C(=O)C(=O)N(c3ccc(OC)cc3)C2c2ccccc2[N+](=O)[O-])cc1` (configuration not stated), the activation was 6.27% (active).

As for `Oc1c(Cl)cc(Cl)cc1/C=N/c1ncn[nH]1`, the activation is -0.22%.

Consider `O=C(Nc1ncccc1O)c1ccc(S(=O)(=O)N2CCCCCC2)cc1`, for which the activation is 3.34%.

For `COc1cccc(Cn2cc(COC(=O)Nc3ccc(F)cc3)nn2)c1`, the activation was -2.13%.

With `O=C(c1cc(-c2ccccc2O)on1)N1CCCC1`, the activation was 7.33% (active).

Take `CCc1ccccc1NC(=O)c1ccc2c(c1)CCN2S(C)(=O)=O`: the activation was -0.87%.

Take `CCCC[C@H](C(=O)N(CC)c1ccccc1)[C@@H](O)c1ccc2ccccc2c1`: the activation was -1.18%.

On to `O=C(NCC(=O)N1CCN(c2ccccc2O)CC1)c1ccc2ccccc2c1`, for which the activation was 6.1% (active).

In the case of `CC(=O)OCC(C)n1c(=O)c2ccccc2n1C(C)=O` (configuration not stated), the activation is -0.22%.

Take `Cn1c(SCC(=O)c2cccs2)nnc1-c1ccco1`: the activation was 0.02%.

For `O=S1(=O)c2ccc(N3CCN(Cc4ccccc4F)CC3)cc2Oc2ccccc2CN1Cc1cn(Cc2ccc(Cl)cc2)nn1`, the activation was 0.96%.

As to `Cn1c(SCC(=O)N/N=C/c2ccc(O)c(O)c2)nc2ccccc21`, the activation is 0.79%.

`Cc1ccc(NC(=O)c2ccc(Cl)nc2)cc1S(=O)(=O)N1CCOCC1`: the activation is -0.39%.

As to `Cc1cc2ncn(CCCCOc3ccccc3)c2cc1C`, the activation was -1.91%.

As for `Cc1ccccc1Nc1nnc(SCC(=O)c2cc3ccccc3o2)s1`, the activation is 7.93% (active).

With `CC(=O)c1ccc(NC(=O)CSC(=S)N2CCCC2)cc1`, the activation was 4.8%.

On to `C[C@@H](NC(=O)c1ccccc1OCC(=O)Nc1ccc(I)cc1)C(=O)N(C)Cc1ccccc1`, for which the activation is -0.3%.

As for `C/C(=N\c1nc2ccccc2n1C)c1cc(Cl)ccc1O`, the activation was 4.18%.

As for `Cc1ccccc1CS(=O)(=O)Cc1ccc(C(=O)Nc2ccc(Cl)cc2)o1`, the activation was -6.56%.
